Consider 40 compounds from ChEMBL document CHEMBL1157539, “Thousands of chemical starting points for antimalarial lead identification” (Nature, 2010).

The first assay relates to Plasmodium falciparum. Nature of the assay: GSK_TCMDC: Inhibition of Plasmodium falciparum 3D7 in whole red blood cells, using parasite LDH activity as an index of growth. Test compounds present at 2uM. Type of assay: functional.
`CCn1c(C)c(C)c2cc(C(=O)Nc3ccon3)ccc21` returned an Inhibition of 95%.

On to `Cc1cc(Nc2ccc(C)c(Cl)c2)n2nc(C(F)(F)F)nc2n1`, for which the Inhibition amounted to 98%.

On to `COc1cc2nc(N3CCC(CNC(=O)c4ccc(-c5ccc(C(=O)N(C)C)cc5OCCN(C)C)cc4)CC3)nc(N)c2cc1OC`, for which the Inhibition was determined as 95%.

The compound `O=C(Nc1ccc(Br)cc1)Nc1ccc(Cn2ncc(N3CCCNCC3)c(Cl)c2=O)cc1.O=C(O)C(F)(F)F` returned an Inhibition of 87%.

Regarding `CCOC(=O)CCCOc1c(OC)cc(Cc2cnc(N)nc2N)cc1OC`, the Inhibition was found to be 96%.

The compound `COc1cc(C(=O)Nc2ccc3nc(N4CCN(C)CC4)cc(C)c3c2)cc(OC)c1OC` registered an Inhibition of 100%.

In turn, `Clc1cccc(CNc2nc(NCCc3c[nH]cn3)nc(NC3CCCCC3)n2)c1` returned an Inhibition of 98%.

`Cc1cc2cc(-c3ccc(CN)cc3)ccc2nc1N`: the Inhibition was found to be 92%.

For the compound `O=C(CSc1nc2ccc([N+](=O)[O-])cc2s1)Nc1ccccc1-c1ccccc1`, the Inhibition was 80%.

The compound `CC(C)c1ccc(CN2CCC(CNC(=O)c3cc(-c4cccc(Cl)c4)cs3)C2)cc1.O=C(O)C(F)(F)F` (stereo not given) had an Inhibition of 99%.

For `CC(C)(C)c1ccc2[nH]c(-c3ccc(/C=C/C(=O)NC4CCN(Cc5ccccc5)CC4)cc3)nc2c1`, the Inhibition was found to be 100%.

For the compound `COc1ccc2nccc([C@@H](O)CN3CCC(NCc4nc5c(cc4Cl)OCC(=O)N5)C(F)C3)c2c1.Cl` (stereo not given in full), the Inhibition came out at 84%.

For the compound `COc1ccc2ncc(F)c(CCN3CC(O)C(CNCc4ccc5ccccc5c4)C3)c2n1.Cl` (stereo not given), the Inhibition is given as 100%.

Turning to `CC(C)NCc1ccc(-c2ccc(NS(=O)(=O)c3cccc4cccnc34)cc2)cc1.O=C(O)C(F)(F)F`, the Inhibition amounted to 90%.

For `Br.CC1(C)NC(N)=NC(=N)N1OCCCSc1ccccc1`, the Inhibition was found to be 93%.

In turn, `Cc1cc(F)ccc1Nc1nc(N(C)c2ccccc2)c2cccc(OCCO)c2n1` had an Inhibition of 95%.

`Brc1ccsc1-c1nc(NCCC(c2ccccc2)c2ccccc2)no1` had an Inhibition of 94%.

The compound `Cc1[nH]c(C)c(-c2ccc(OCc3ccc(F)cc3)nc2)c(=O)c1Br` displayed an Inhibition of 97%.

`FC(F)(F)c1ccc2[nH]c(-c3ccc(-c4cccc(CNCc5cnn(-c6ccccc6)n5)c4)s3)nc2c1.O=C(O)C(F)(F)F` had an Inhibition of 100%.

Compound `COc1cc(C(=O)N2CCOC(CCN3CCC[C@H]3C(=O)Nc3ccccc3)(c3ccc(Cl)c(Cl)c3)C2)cc(OC)c1OC` (stereo not given in full) had an Inhibition of 98%.

Consider `Cc1c2ccncc2c(C)c2c1[nH]c1cc(Cc3ccccc3)c(O)cc12`, for which the Inhibition was 100%.

Compound `Cc1ccc(NC(=O)Nc2ccc(Br)cc2)cc1OCCN(C)C` registered an Inhibition of 84%.

`CCOc1cc(C(=O)NC2CCN(Cc3ccccc3)CC2)ccc1-c1nc2cc(Cl)ccc2[nH]1` gave an Inhibition of 100%.

In turn, `O=C(Nc1ccc2c(c1)CCN2C1CCN(Cc2ccc(O)cc2)C1)c1ccco1` (stereo not given) had an Inhibition of 97%.

For the compound `Cc1cc(NC(=O)c2coc3cc(F)c(N4CC(C)N(C)C(C)C4)cc23)cnc1-c1ccc(C#N)cc1.Cl` (stereo not given), the Inhibition is given as 99%.

`CCC(CC)OC(=O)C(C)c1cccc(C(=O)c2ccccc2)c1` (stereo not given) gave an Inhibition of 93%.

For the compound `O=C(O)C(F)(F)F.O=C1CCCN1CCCNCc1cccc(-c2ccc(-c3nc4ccccc4[nH]3)s2)c1`, the Inhibition was 97%.

For the compound `Cc1[nH]c(C)c(-c2csc3ccccc23)c(=O)c1Cl`, the Inhibition was 97%.

Turning to `COc1cccc(-c2ccc(C(=O)NC3CCN(Cc4ccc(C(C)(C)C)cc4)CC3)s2)c1.O=C(O)C(F)(F)F`, the Inhibition is given as 85%.

In turn, `CCc1ccc(N2C(N)=NC(N)=NC2(C)C)cc1.Cl` yielded an Inhibition of 94%.

On to `O=C(Nc1ccc(Br)cc1)N1CCC(n2c(-c3ccccc3)nc3cccnc32)CC1`, for which the Inhibition is 90%.

The compound `COC(=O)c1cccc(CNCc2ccc(-c3cccc(-c4nc5cccc(C)c5[nH]4)c3)cc2)c1.O=C(O)C(F)(F)F` had an Inhibition of 100%.

Consider `CCCNCc1ccc(-c2ccc(CN(C(=O)c3nn(-c4ccccc4)nc3C)C(C)CN(C)C)cc2)nc1.O=C(O)C(F)(F)F` (stereo not given), for which the Inhibition stood at 95%.

`CCc1ccc(CN2CCC(CNC(=O)c3cc(-c4ccccc4F)cs3)C2)cc1.O=C(O)C(F)(F)F` (stereo not given) registered an Inhibition of 100%.

`CCCOc1cc(O)c(-c2[nH]nc(C)c2Oc2ccccc2)cc1CC` yielded an Inhibition of 91%.

Compound `COc1ccc(NC(=O)Nc2cccc(-c3cccc(-c4nc5cc(F)ccc5[nH]4)c3)c2)cc1` came in with an Inhibition of 99%.

As to `Cc1c(C(=O)Nc2cc(Sc3ccc(F)cc3)cc([N+](=O)[O-])c2)sc2ncn(Cc3cccc(F)c3)c(=O)c12`, the Inhibition stood at 100%.

On to `Cc1ccc(CNc2ccc3ncc(-c4cccc(C(=O)NCCN(C)C)c4)n3n2)c(C)c1`, for which the Inhibition is recorded as 100%.

For the compound `CCN(CCNC(=O)Nc1cc(C(F)(F)F)cc(C(F)(F)F)c1)c1cccc(C)c1`, the Inhibition is 98%.

On to `CC1CN(Cc2ccc(-c3ccc(-c4nc5cc(F)ccc5[nH]4)s3)cc2)CC(C)O1.O=C(O)C(F)(F)F` (stereo not given), for which the Inhibition stood at 88%.

The next assay has as its system Plasmodium falciparum. The assay can be described thus: GSK_TCMDC: Inhibition of Plasmodium falciparum Dd2 in whole red blood cells, using parasite LDH activity as an index of growth. Test compounds present at 2uM. Type of assay: functional.
For the compound `CCn1c(C)c(C)c2cc(C(=O)Nc3ccon3)ccc21`, the Inhibition is given as 93%.

On to `Cc1cc(Nc2ccc(C)c(Cl)c2)n2nc(C(F)(F)F)nc2n1`, for which the Inhibition worked out at 97%.

Regarding `COc1cc2nc(N3CCC(CNC(=O)c4ccc(-c5ccc(C(=O)N(C)C)cc5OCCN(C)C)cc4)CC3)nc(N)c2cc1OC`, the Inhibition is recorded as 0%.

Take `O=C(Nc1ccc(Br)cc1)Nc1ccc(Cn2ncc(N3CCCNCC3)c(Cl)c2=O)cc1.O=C(O)C(F)(F)F`: the Inhibition was 15%.

On to `CCOC(=O)CCCOc1c(OC)cc(Cc2cnc(N)nc2N)cc1OC`, for which the Inhibition came to 7%.

As to `COc1cc(C(=O)Nc2ccc3nc(N4CCN(C)CC4)cc(C)c3c2)cc(OC)c1OC`, the Inhibition is on record as 79%.

In turn, `Clc1cccc(CNc2nc(NCCc3c[nH]cn3)nc(NC3CCCCC3)n2)c1` showed an Inhibition of 0%.

In turn, `Cc1cc2cc(-c3ccc(CN)cc3)ccc2nc1N` yielded an Inhibition of 8%.

For `O=C(CSc1nc2ccc([N+](=O)[O-])cc2s1)Nc1ccccc1-c1ccccc1`, the Inhibition worked out at 49%.

In turn, `CC(C)c1ccc(CN2CCC(CNC(=O)c3cc(-c4cccc(Cl)c4)cs3)C2)cc1.O=C(O)C(F)(F)F` (stereo not given) displayed an Inhibition of 43%.

`CC(C)(C)c1ccc2[nH]c(-c3ccc(/C=C/C(=O)NC4CCN(Cc5ccccc5)CC4)cc3)nc2c1` showed an Inhibition of 96%.

Regarding `COc1ccc2nccc([C@@H](O)CN3CCC(NCc4nc5c(cc4Cl)OCC(=O)N5)C(F)C3)c2c1.Cl` (stereo not given in full), the Inhibition was found to be 29%.

On to `COc1ccc2ncc(F)c(CCN3CC(O)C(CNCc4ccc5ccccc5c4)C3)c2n1.Cl` (stereo not given), for which the Inhibition is recorded as 78%.

`CC(C)NCc1ccc(-c2ccc(NS(=O)(=O)c3cccc4cccnc34)cc2)cc1.O=C(O)C(F)(F)F` returned an Inhibition of 45%.

`Br.CC1(C)NC(N)=NC(=N)N1OCCCSc1ccccc1`: the Inhibition came to 94%.

`Cc1cc(F)ccc1Nc1nc(N(C)c2ccccc2)c2cccc(OCCO)c2n1`: the Inhibition was 94%.

Compound `Brc1ccsc1-c1nc(NCCC(c2ccccc2)c2ccccc2)no1` gave an Inhibition of 81%.

The compound `Cc1[nH]c(C)c(-c2ccc(OCc3ccc(F)cc3)nc2)c(=O)c1Br` returned an Inhibition of 97%.

`FC(F)(F)c1ccc2[nH]c(-c3ccc(-c4cccc(CNCc5cnn(-c6ccccc6)n5)c4)s3)nc2c1.O=C(O)C(F)(F)F` returned an Inhibition of 91%.

`COc1cc(C(=O)N2CCOC(CCN3CCC[C@H]3C(=O)Nc3ccccc3)(c3ccc(Cl)c(Cl)c3)C2)cc(OC)c1OC` (stereo not given in full): the Inhibition amounted to 88%.

Compound `Cc1c2ccncc2c(C)c2c1[nH]c1cc(Cc3ccccc3)c(O)cc12` came in with an Inhibition of 99%.

The compound `Cc1ccc(NC(=O)Nc2ccc(Br)cc2)cc1OCCN(C)C` returned an Inhibition of 15%.

The compound `CCOc1cc(C(=O)NC2CCN(Cc3ccccc3)CC2)ccc1-c1nc2cc(Cl)ccc2[nH]1` displayed an Inhibition of 84%.

Compound `O=C(Nc1ccc2c(c1)CCN2C1CCN(Cc2ccc(O)cc2)C1)c1ccco1` (stereo not given) yielded an Inhibition of 63%.

Compound `Cc1cc(NC(=O)c2coc3cc(F)c(N4CC(C)N(C)C(C)C4)cc23)cnc1-c1ccc(C#N)cc1.Cl` (stereo not given) registered an Inhibition of 71%.

Turning to `CCC(CC)OC(=O)C(C)c1cccc(C(=O)c2ccccc2)c1` (stereo not given), the Inhibition amounted to 0%.

Take `O=C(O)C(F)(F)F.O=C1CCCN1CCCNCc1cccc(-c2ccc(-c3nc4ccccc4[nH]3)s2)c1`: the Inhibition came out at 0%.

`Cc1[nH]c(C)c(-c2csc3ccccc23)c(=O)c1Cl` had an Inhibition of 75%.

In the case of `COc1cccc(-c2ccc(C(=O)NC3CCN(Cc4ccc(C(C)(C)C)cc4)CC3)s2)c1.O=C(O)C(F)(F)F`, the Inhibition turned out to be 23%.

`CCc1ccc(N2C(N)=NC(N)=NC2(C)C)cc1.Cl` displayed an Inhibition of 0%.

Compound `O=C(Nc1ccc(Br)cc1)N1CCC(n2c(-c3ccccc3)nc3cccnc32)CC1` showed an Inhibition of 86%.

Take `COC(=O)c1cccc(CNCc2ccc(-c3cccc(-c4nc5cccc(C)c5[nH]4)c3)cc2)c1.O=C(O)C(F)(F)F`: the Inhibition came out at 84%.

On to `CCCNCc1ccc(-c2ccc(CN(C(=O)c3nn(-c4ccccc4)nc3C)C(C)CN(C)C)cc2)nc1.O=C(O)C(F)(F)F` (stereo not given), for which the Inhibition came out at 95%.

For the compound `CCc1ccc(CN2CCC(CNC(=O)c3cc(-c4ccccc4F)cs3)C2)cc1.O=C(O)C(F)(F)F` (stereo not given), the Inhibition came out at 3%.

In the case of `CCCOc1cc(O)c(-c2[nH]nc(C)c2Oc2ccccc2)cc1CC`, the Inhibition worked out at 46%.

`COc1ccc(NC(=O)Nc2cccc(-c3cccc(-c4nc5cc(F)ccc5[nH]4)c3)c2)cc1` yielded an Inhibition of 39%.

Take `Cc1c(C(=O)Nc2cc(Sc3ccc(F)cc3)cc([N+](=O)[O-])c2)sc2ncn(Cc3cccc(F)c3)c(=O)c12`: the Inhibition is given as 53%.

`Cc1ccc(CNc2ccc3ncc(-c4cccc(C(=O)NCCN(C)C)c4)n3n2)c(C)c1` had an Inhibition of 78%.

For the compound `CCN(CCNC(=O)Nc1cc(C(F)(F)F)cc(C(F)(F)F)c1)c1cccc(C)c1`, the Inhibition is recorded as 100%.

In turn, `CC1CN(Cc2ccc(-c3ccc(-c4nc5cc(F)ccc5[nH]4)s3)cc2)CC(C)O1.O=C(O)C(F)(F)F` (stereo not given) registered an Inhibition of 89%.

One may read the Inhibition as the percentage by which the read-out fell short of the control. A high value points to a strong effect.
